Data: PubChem BioAssay (NCI)
Compounds without any hit were thinned out: in the full panel of roughly 83,000, 20% have a hit.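 96-well plates, one dose, 48 hours. Percent growth reported; active if below 10.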

Columns and labels:
Test in all cases: NCI-60 one-dose screen, 48 h (100 = growth as untreated, 0 = no growth, -100 = all killed)
NCI-H226 lung = conditions: 10 µM unless noted
MALME-3M melanoma = conditions: 10 µM unless noted
RXF 393 renal = conditions: 10 µM unless noted
SF-295 CNS = conditions: 10 µM unless noted
UACC-257 melanoma = conditions: 10 µM unless noted
M14 melanoma = conditions: 10 µM unless noted
PC-3 prostate = conditions: 10 µM unless noted
SK-MEL-5 melanoma = conditions: 10 µM unless noted
LOX IMVI melanoma = conditions: 10 µM unless noted
CAKI-1 renal = conditions: 10 µM unless noted
A498 renal = conditions: 10 µM unless noted
CCRF-CEM leukemia = conditions: 10 µM unless noted
MOLT-4 leukemia = conditions: 10 µM
RPMI-8226 leukemia = conditions: 10 µM unless noted
OVCAR-8 ovarian = conditions: 10 µM unless noted
OVCAR-3 ovarian = conditions: 10 µM unless noted
HS 578T breast = conditions: 10 µM unless noted
BT-549 breast = conditions: 10 µM
HCT-116 colon = conditions: 10 µM unless noted
HCC-2998 colon = conditions: 10 µM unless noted

Measured: growth

Oc1ccccc1OB(Oc1ccccc1O)N(CCCl)CCCl
inactive: NCI-H226 lung 101% | MALME-3M melanoma 89.9% | RXF 393 renal 94.9% | SF-295 CNS 102% | UACC-257 melanoma 84.4% | M14 melanoma 85.2% | PC-3 prostate 82.8% | SK-MEL-5 melanoma 89.9% | LOX IMVI melanoma 89.4% | CAKI-1 renal 80.4% | A498 renal 88.6% | CCRF-CEM leukemia 18.4% | MOLT-4 leukemia 57.6% | RPMI-8226 leukemia 39.2% | OVCAR-8 ovarian 77.2% | OVCAR-3 ovarian 73.8% | HS 578T breast 106% | BT-549 breast 49.4% | HCT-116 colon 86.8% | HCC-2998 colon 98.4%

O=C(O)CNC(=O)c1ccccc1
inactive: NCI-H226 lung 109% | MALME-3M melanoma 133% | RXF 393 renal 102% | SF-295 CNS 104% | UACC-257 melanoma 92.4% | M14 melanoma 99.4% | PC-3 prostate 102% | SK-MEL-5 melanoma 98.9% | LOX IMVI melanoma 95.9% | CAKI-1 renal 83.2% | A498 renal 85% | CCRF-CEM leukemia 101% | RPMI-8226 leukemia 92.2% | OVCAR-8 ovarian 113% | OVCAR-3 ovarian 105% | HS 578T breast 108% | BT-549 breast 97.5% | HCT-116 colon 98.2% | HCC-2998 colon 98.9%

C[As](=O)(O)c1ccc(C(=O)O)cc1
inactive: NCI-H226 lung 99.7% | MALME-3M melanoma 112% | RXF 393 renal 95.9% | SF-295 CNS 99.8% | UACC-257 melanoma 102% | M14 melanoma 104% | PC-3 prostate 97.9% | SK-MEL-5 melanoma 108% | LOX IMVI melanoma 115% | CAKI-1 renal 120% | A498 renal 96.3% | MOLT-4 leukemia 110% | RPMI-8226 leukemia 101% | OVCAR-8 ovarian 101% | OVCAR-3 ovarian 121% | HS 578T breast 113% | BT-549 breast 117% | HCT-116 colon 110% | HCC-2998 colon 116%
